From PubChem BioAssay
USP30 block: inhibitors of human USP30 deubiquitinase; 47,000 compounds, 5.3% hits; Ubiquitin carboxyl-terminal hydrolase 30 (Homo sapiens), Q70CQ3; purified USP30, Ub-rhodamine cleavage fluorescence; inhibition, % at 25 µM
USP17 block: inhibitors of human USP17 deubiquitinase. purified USP17, Ub-rhodamine cleavage fluorescence, 3 h. inhibition, % at 50 µM. 47,000 compounds, 6.5% hits. AID 1645855, 2021
Target sequence (A8MUK1 whole entry, looked up): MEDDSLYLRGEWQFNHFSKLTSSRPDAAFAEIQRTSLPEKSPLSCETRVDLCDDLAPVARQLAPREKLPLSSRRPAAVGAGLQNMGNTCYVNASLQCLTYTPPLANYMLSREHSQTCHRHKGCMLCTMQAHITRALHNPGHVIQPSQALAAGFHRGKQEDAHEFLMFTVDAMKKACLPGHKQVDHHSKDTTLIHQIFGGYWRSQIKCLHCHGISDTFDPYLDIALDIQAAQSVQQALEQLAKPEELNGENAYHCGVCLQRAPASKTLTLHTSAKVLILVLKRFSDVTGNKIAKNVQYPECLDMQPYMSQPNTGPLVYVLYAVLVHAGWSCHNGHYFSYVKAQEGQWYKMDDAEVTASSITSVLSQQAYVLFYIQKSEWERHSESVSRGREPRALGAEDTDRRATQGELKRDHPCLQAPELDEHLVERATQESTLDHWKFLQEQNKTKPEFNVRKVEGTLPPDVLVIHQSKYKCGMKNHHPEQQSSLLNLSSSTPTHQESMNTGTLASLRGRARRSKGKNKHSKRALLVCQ
USP28 inh: inhibitors of human USP28 deubiquitinase. Ubiquitin carboxyl-terminal hydrolase 28 (Homo sapiens), Q96RU2. purified USP28, Ub-rhodamine cleavage fluorescence, 30 min. inhibition, % at 25 µM. 47,000 compounds, 3% hits. AID 1645857, 2021
* marks the source's active call; other numbers are inactive results; i = inactive; x = not tested or not shown. The list is not random: actives were taken first. Their share in the collection is about 11%. No stated cut-off is given here; in the data, active means inhibition above about 30%; inactive means the rest.

SMILES	USP30 block	USP17 block	USP28 inh
COc1ccc(CN2CCC3(CC2)Nc2ccccc2C2=NCCN23)c(OC)c1OC	5	7	4
N#Cc1cccc(NC(=O)C(Cc2c[nH]c3ccccc23)NC(=O)c2cccs2)c1 (centres undefined)	33*	22	19
COc1cc(C#N)ccc1OCC(=O)Nc1ccccc1Oc1ccccc1	8	-4	0
N#Cc1cccc(S(=O)(=O)Nc2ccccc2N2CCOCC2)c1	8	2	6
N#Cc1ccc(NC(=O)COC(=O)C(Cc2c[nH]c3ccccc23)NC(=O)c2ccc(F)cc2)cc1 (centres undefined)	0	22	6
CC(C)CN1CC2(CCN(C(=O)Nc3cccc(Cl)c3)CC2)C2(CCN(C)C2=O)C1 (centres undefined)	-6	-13	-14
CCOC(=O)C1CCN(C(=O)c2ccccc2NS(=O)(=O)c2ccc(OCC)cc2)CC1	27	14	15
COc1ccccc1C(=O)Nc1c(C(=O)N2CCOCC2)oc2ccccc12	3	-5	-12
COCCCNC(=O)c1ccc(Cn2c(=O)c3ccccc3n(CC(=O)NCc3ccco3)c2=O)cc1	-5	-34	-3
CCc1ccc(-c2nc(SCC(=O)c3c(N)n(C4CC4)c(=O)[nH]c3=O)n[nH]2)cc1	-242	44*	-59
COc1ccccc1NC(=O)CSc1nnc(-c2cc3ccccc3n2C)o1	9	12	7
CNC(=O)N1CCCC1c1nnc(C(=O)Nc2ccc(F)c(F)c2)s1 (centres undefined)	-20	-29	0
O=C(NCCc1ccccc1)C1CCCN(c2ccc(-c3ccccc3)nn2)C1 (centres undefined)	5	0	-11
CC(NC(c1ccccc1)c1ccccc1)C(=O)Nc1ccccc1F (centres undefined)	-18	-10	-14
O=C(NCc1ccnc(C2CCCOC2)n1)C1CCCCC1 (centres undefined)	1	0	0
CCOc1ccc(-c2nonc2NC(=O)Cc2ccc(OC)cc2)cc1	25	10	7
O=C(CCCc1ccccc1)N1CCN(c2ccc(-c3ccc4c(c3)OCO4)nn2)CC1	30*	24	19
Cc1ccc(NC(=O)c2ccccc2)c(=O)n1CC(=O)N1CCCC1	-5	1	-3
COc1ccccc1OCc1nc2c3c(C)c(C)oc3ncn2n1	-89	-29	-5
Cc1ccc(NC(=O)c2ccccc2)c(=O)n1CC(=O)N1CCN(c2ccccc2F)CC1	30*	x	9
CC(=NCCCn1ccnc1)c1c(C)[nH]n(-c2nc3ccccc3s2)c1=O	2	-12	6
O=C(O)[C@H](NC(=O)[C@H](Cc1ccccc1)n1c(=O)[nH]c2ccccc2c1=O)c1ccc(O)cc1	-32	-44	4
O=C(Cc1ccccc1C(=O)O)Nc1cccc2ccccc12	-117	26	-23
O=C(c1cccc2c1OCCO2)N1CCOCC1CCc1cnccn1 (centres undefined)	9	5	5
CC1=C(C(=O)OCCc2ccccc2)C(c2ccc3c(c2)OCO3)NC(=O)N1 (centres undefined)	39*	14	34*
SMILES	USP30 block	USP17 block	USP28 inh
C=C1NC(=O)c2c(sc(C(=O)OCC(=O)NCCc3ccc(F)cc3)c2C)N1	5	1	0
CCOC(=O)N1CCN(S(=O)(=O)c2ccc(C(=O)Nc3ccc(S(N)(=O)=O)cc3)cc2)CC1	18	25	1
NS(=O)(=O)c1ccc(CCNC(=O)C(=O)c2cn(CC(=O)N3CCCCC3)c3ccccc23)cc1	-143	-45	-40
COc1cc(NC(=O)c2ccc(OCc3ccccc3)cc2)ccc1NC(=O)c1ccco1	-71	-12	18
CCCOC(=O)c1cc(NC(=O)c2ccc(C)cc2Cl)ccc1N1CCOCC1	-7	-19	-16
CCC(CO)NC(=O)c1cc(-c2cnc(N3CCOCC3)nc2)cn1C (centres undefined)	11	0	6
c1cncc(-c2n[nH]c(C3CCCNC3)n2)c1 (centres undefined)	10	8	4
COc1ccc(CNC(=O)c2cc(-c3ccccn3)n[nH]2)cc1	-10	-70	-9
COc1ccc(-c2noc(-c3ccc(N4CCC5(CC4)OCCO5)nn3)n2)cc1	-66	45*	-3
O=C(COC(=O)c1ccc(Cl)s1)c1ccc2[nH]c(=O)[nH]c2c1	-26	42*	6
Cn1c(C(=O)NCc2ccccn2)cc2c(=O)[nH]c3ccccc3c21	-29	80*	38*
CCN(CC)S(=O)(=O)c1cccc(NC(=O)c2ccc(OC(F)(F)F)cc2)c1	18	13	30*
COc1ccc(NC(=O)Nc2ccc3nc4n(c(=O)c3c2)CCCC4)cc1OC	12	4	31*
Cc1oc(-c2[nH]ncc2C(=O)N2CCCC2)cc1S(=O)(=O)N1CCC(C)CC1	-73	-21	-10
O=C(Nc1cccc(Cl)c1)c1ncn2c1CNS(=O)(=O)c1ccccc1-2	36*	33*	66*
CC1=CC[C@]2(C)C[C@@H](O)[C@](O)(C(C)C)C2CC1 (some centres undefined)	32*	1	1
COc1ccccc1CNC(=O)CCCCn1c(=O)c2ccccc2n(CC(=O)Nc2ccc(C)cc2C)c1=O	42*	21	16
Cc1ccc(C)c(CSc2ncnc3nc[nH]c23)c1	-8	-6	40*
COc1cc2nc(SCC(=O)c3ccc(F)cc3)n3nc(C)nc3c2cc1OC	-44	-12	-16
CCOc1ccccc1C(=O)Nc1cnc(N2CCCC2)nc1	-1	-7	0
CC(C)=CCC/C(C)=C/CC/C(C)=C/COc1c(O)cc(C=O)c(C=O)c1O	44*	81*	81*
Cc1ccc2nc(CN(C)c3ccccc3)cc(=O)n2c1	-136	36*	-5
Cc1cc(NC(=O)c2oc3c(F)cccc3c2C)no1	-135	-7	-27
Cc1cc(-c2cnc(NCc3cccc(F)c3)nc2-c2ccco2)on1	9	41*	26
CCN1C(=O)c2ccccc2C(=O)[C@@]2(C)CN(S(=O)(=O)c3ccccc3)C[C@@H]12	12	11	4
SMILES	USP30 block	USP17 block	USP28 inh
COc1ccc(CCNC(=O)CCCn2c(=O)c3ccccc3n(Cc3cccc([N+](=O)[O-])c3)c2=O)cc1OC	-1	0	-1
COc1ccccc1CNC(=O)c1cnc(Nc2ccccc2OC)c2ccccc12	-12	-4	-9
O=C(Nc1ccccc1F)C1CCc2nc(N3CCOCC3)ncc2C1 (centres undefined)	-1	-3	-5
CC(=O)N1CCc2cc(S(=O)(=O)Nc3ccccc3C)ccc21	-17	-5	-10
Cc1cc(-c2nnc(C3CCC3)o2)c(C)n1CC(=O)Nc1ccccc1	-59	0	12
C=C1Nc2ccccc2C(=O)N1c1cccc(NC(=O)c2cccc(OC)c2)c1	0	-5	8
CNC(=O)COC(=O)c1c2c(nc3ccccc13)/C(=C/c1ccc(Cl)cc1)CC2	i	-149	-241
CCN(CCO)c1ncnc2c1sc1nc(-c3ccccc3)c3c(c12)CCC3	-69	33*	4
CNC(=O)c1cc2nc(N(C)C)n(-c3ccc(F)cc3)c2s1	-3	71*	46*
COc1cnc(-c2ccccn2)nc1Sc1cccc(C(F)(F)F)c1	18	-25	2
